Compounds with a hit are over-represented: about 7.3% of the library has one in this group of screens.
HCMV antiviral: inhibitors of human cytomegalovirus; 410,000 tested, 4.5% active; AID 1259415; activity change, negative = inhibition, % at 57.5 µM; HFF cells, HCMV-luciferase reporter, 72 h; hits give low values; in the data active means activity change below about -60%; inconclusive means no clear call, values can overlap the other calls; inactive means above about -39%
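Luciferase read-out from HCMV-luciferase-infected HFFs (MOI 1 PFU/cell) 72 h post infection at 37C; compounds added after 16 h cell attachment; activity normalized between buffer-only basal and Salinomycin (10uM) inhibitor controls.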
HCV inh: inhibitors of hepatitis C virus infection. Huh7.5.1 HCVcc-Cre infection, luciferase reporter, 44 h. Potency, µM (series often up to 41.8 µM), for the others: top-dose activity change, negative = inhibition, hits mostly inhibitors. 340,000 tested, 3.4% active. AID 651820; further: potency means the concentration at half of the fitted maximal effect
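Whole-lifecycle infectious HCVcc-Cre system; cells 1,000/well, compound then virus (~0.5 moi) added 4 h after plating, 44 h culture. Luciferase read 15 sec following 15 min substrate incubation, room temp.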
AmpC detergent: AmpC beta-lactamase inhibition with detergent present | P00811 | AmpC hydrolysis of nitrocefin, absorbance 480 nm, 0.01% Triton | Potency, µM (top dose mostly 114 µM), inactives show top-dose activity change, negative = inhibition, hits mostly inhibitors | 370,000 tested, 0.041% active;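 further: potency means the concentration at half of the fitted maximal effect; 0% = no-compound wells and -100% = no-enzyme wells; nearly all actives have a fitted effect of over 25% in size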
Target sequence (P00811 whole entry, looked up): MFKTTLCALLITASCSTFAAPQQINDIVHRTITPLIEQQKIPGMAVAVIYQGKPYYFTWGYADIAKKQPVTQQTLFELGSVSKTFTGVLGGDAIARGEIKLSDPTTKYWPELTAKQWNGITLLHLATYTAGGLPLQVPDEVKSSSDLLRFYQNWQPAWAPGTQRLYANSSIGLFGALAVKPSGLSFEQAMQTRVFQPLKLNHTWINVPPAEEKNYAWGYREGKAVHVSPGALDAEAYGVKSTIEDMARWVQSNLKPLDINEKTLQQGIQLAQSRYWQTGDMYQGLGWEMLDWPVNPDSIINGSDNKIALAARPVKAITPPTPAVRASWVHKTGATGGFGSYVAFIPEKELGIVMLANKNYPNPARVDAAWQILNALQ
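AmpC (5.3 nM in the dispensed reagent) in 20 mM phosphate pH 7.0 with 0.01% (detergent screen) or 0.0001% Triton X-100 was preincubated with compounds for 15 min at room temperature. Nitrocefin was then added from an 800 uM solution, and hydrolysis was followed at 480 nm.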
FMDV inh: foot and mouth disease virus antiviral activity; FMDV antiviral cell-based qHTS; Potency, µM (series often up to 57.9 µM), without a hit: top-dose activity change, negative = inhibition, hits mostly inhibitors; 410,000 tested, 1.2% active; calls by dose curve; tested in HEK293T cells; further: read-out not given here; potency means the concentration at half of the fitted maximal effect; nearly all actives have a fitted effect of over 45% in size
AmpC inh no detg: inhibitors of E. coli AmpC beta-lactamase without detergent | P00811 | AmpC nitrocefin hydrolysis, absorbance 480 nm, 0.0001% Triton | Potency, µM (top dose mostly 57.1 µM), inactives show at the top dose activity change, negative = inhibition, actives largely listed as inhibitors | 330,000 tested, 0.52% active | AID 485341;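 further: potency means the concentration at half of the fitted maximal effect; plate controls were no compound for no effect and no enzyme for full effect; nearly all actives have a fitted effect of over 20% in size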
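20 mM phosphate pH 7.0 + 0.01% (detergent screen) or 0.0001% Triton X-100; 5.3 nM AmpC reagent; cpd preinc 15 min RT; nitrocefin (800 uM stock) to start; A480 q20 s × 4 min; Activity was normalised to no-enzyme and no-compound control wells.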
An asterisk follows results filed as active; u = inconclusive; x = no result shown; ! = not active in a repeat; [ ] = another dose, or the depositor's remark. Unless noted, the call rests on the fitted dose curve; in most records, active means well fitted curve in the direction sought with a large enough effect; inconclusive means small, poorly fitted or top-dose-only effect, or another doubt; inactive means no such curve, though single readings can be large; an effect the other way counts as inactive or inconclusive. Unless noted, on the % scale 0 is the no-effect control and ±100 the full control effect.

SMILES	HCMV antiviral	HCV inh	AmpC detergent	FMDV inh	AmpC inh no detg
c1ccc2c(Nc3ccc4c(c3)OCCO4)c3c(nc2c1)CCCC3	-73*	u	u	-19%	38%
CC(C)Cc1nnc(NC(=O)CCC(=O)NC2CCCC2)s1	4	5%	0%	-9%	-3%
Cc1cc(C)cc(C(=O)NCCn2cc(C(=O)N3CCSCC3)nn2)c1	x	x	x	-2%	x
COc1ccc(S(=O)(=O)Nc2c(O)ccc3ccccc23)cc1OC	-16	u	x	85%	x
COc1ccc2c(c1)OC[C@H]1[C@H]2N2C(=O)c3cc(F)ccc3NC(=O)[C@@]2(C)[C@H]1c1ccccc1	0	11µM*	x	0%	-23%
Cc1cccc(-c2cccc(C(=O)N3CCc4c(cnc(C)c4CNC(=O)c4cncs4)C3)c2)c1	x	x	x	-19%	x
CC(=O)N1c2c(cc(Br)cc2S(=O)(=O)NCc2ccc(C)cc2)CC1C (stereo unspecified)	-66*	-8%	u	4%	-15%
COc1ccc(CN2C(=O)C(C)Nc3ncnc(N4CCOCC4)c32)cc1 (stereo unspecified)	-65*	0%	x	-24%	9%
CC(NC(=O)CCNC(=O)c1ccco1)c1ccc(F)cc1 (stereo unspecified)	x	9%	-9%	-18%	8%
O=C1C=C(N2CCN(C(=O)c3ccccc3)CC2)C2(CCCCC2)O1	-77*	0%	3%	-17%	-16%
C[C@H]1CCC/C=C/C2C[C@H](O)C[C@H]2[C@H](O)/C=C/C(=O)O1 (stereo partly specified)	x	x	x	-10%[97.4 µM]	x
O=C(Nc1ccc(-c2nc3cc(NC(=O)c4ccccc4F)ccc3o2)cc1)c1ccccc1F	6	x	-6%	6%	x
O=C(COC(=O)c1ccc([N+](=O)[O-])o1)Nc1cccc(S(=O)(=O)N2CCCCC2)c1	u	16%	-15%	-12%	-48%
Cc1nn(-c2ccccc2)c(C)c1NC(=O)COC(=O)c1cc([N+](=O)[O-])ccc1NCCO	-21	22µM*	5%	-26%	90%
Cc1c(C(=O)NCc2ccc3c(c2)OCCO3)sc(=O)n1Cc1ccccc1F	-21	x	x	-16%	x
C[C@H]1CC[C@@]2(C)[C@@H](CC[C@@H]3[C@@H]2CC[C@]2(C)[C@@H](O)CC[C@@H]32)C1	-100*	14%	-9%	-18%	73%
Cc1csc(NC(=O)c2cc3c(s2)-c2ccccc2OC3)n1	18	11µM*	u	-7%	-55%
O=C(O)CN1C(=O)/C(=C\c2cc(Br)ccc2OCc2ccccc2Cl)SC1=S	24	-16%	u	-16%	-41%
Cn1ncc(Br)c1NC(=O)CSc1ccc(Cl)cc1	-35	25µM*	0%	u	1%
O=C(C1CCN(c2nc(-c3ccccc3)nc3c2CCC3)CC1)N1CCCC1	-7	11µM*	x	12%	x
O=C(NCc1ccco1)c1ccc([N+](=O)[O-])o1	-66*	-27%	-4%	-20%	-17%
COc1cccc(C(C(=O)NC2CCCC2)N(CCC(C)C)C(=O)CCC(=O)Nc2cc(C)on2)c1 (stereo unspecified)	-66*	-5%	-4%	-17%	13%
C[C@@H]1COc2cccc(NCCCN3CCOCC3)c2S(=O)(=O)N1	-5	x	x	x	x
CCN(CC)c1ccc(CN(C(=O)c2cc(=O)c3ccccc3o2)C2CCS(=O)(=O)C2)cc1 (stereo unspecified)	16	x	4%	0%	x
Cc1ccc(C)c(N/C(N)=N/c2nc(C)cc(C)n2)c1	-21	u	-8%	u	-22%
SMILES	HCMV antiviral	HCV inh	AmpC detergent	FMDV inh	AmpC inh no detg
COc1cc(OC)c(C(=O)OCC(=O)Nc2ccc(N3CCOCC3)cc2)cc1OC	60	7%	x	-18%	-18%
CCc1cccc(NC(=S)N2CCC(c3ccccc3)C2)c1 (stereo unspecified)	-5	-17%	-10%	17%	-22%
Cc1ccc(CNC(=O)c2c(-c3cccc(Br)c3)noc2C)o1	-11	x	20%	-29%	x
COc1ccc(-c2nc(CSCC(=O)NCc3ccc4c(c3)OCO4)c(C)o2)cc1OC	-7	u	-5%	-25%	3%
COC(=O)C1=C(c2ccc(-c3ccccc3)c(F)c2)C[C@@H]2CC[C@H]1N2C(=O)NCCNC(C)=O	-19	-9%	-7%	-26%	192%
Cc1c(C(=O)NC(C)(C)CO)sc2ncnc(NCCN(C)C)c12	x	x	x	-9%	x
Cc1ccc(-c2nc3ccccc3c(=O)n2-c2cc(C)ccn2)cc1	-24	x	-3%	24%	9%
COc1ccc(CN2CCN(S(=O)(=O)c3ccc(NC(C)=O)cc3)CC2)c(OC)c1OC	-98*!	-11%	4%	-10%	71%
CCOc1ccc(OCCOC(=O)C2CCN(S(=O)(=O)c3ccc(C)c(C)c3)CC2)cc1	-14	3%	-17%	-23%	2%
COc1cc(OC)cc(N2C(=O)N(CC(=O)c3ccc(F)cc3)c3ccccc3S2(=O)=O)c1	9	x	8%	-4%	x
COc1ccc2nc(SCC(=O)NCc3ccc4c(c3)OCO4)[nH]c2c1	u	6%	-9%	-16%	-25%
OC(COc1ccc2cc(Br)ccc2c1)CN1CCCC1 (stereo unspecified)	-6	4.5µM*	0%	-7%	84%
CC(=O)N1c2c(cc(Br)cc2S(=O)(=O)Nc2ccc(OC(F)(F)F)cc2)CC1C (stereo unspecified)	-82*	x	4%	25%	x
C=CC(=O)Nc1cc2c(Nc3ccc(F)c(Cl)c3)ncnc2cc1OCCCN1CCOCC1	-19	x	x	x	x
CCOc1nc(-c2ccc(C)cc2)ccc1-c1noc(-c2ccccc2F)n1	0	x	20%	-1%	x
COc1ccc(CN2C(=O)CS/C2=N/N=C/c2ccccc2)cc1	53	13µM*	6%	14%	-33%
Cc1ccc(N2CCN(CC(O)COc3cccc(C)c3)CC2)cc1 (stereo unspecified)	-62*	-5%	2%	-1%	41%
Cc1ccc(S(=O)(=O)N2CCN(C(=O)NCc3ccc(F)cc3)CC2)c(C)c1	-71*	-22%	0%	-16%	11%
COc1ccc(CN(C)CCCn2cnc3c(OCc4ccccc4)ncnc32)cc1OC	-16	u	x	-17%	x
CN(CC(=O)Nc1ccc(F)c(F)c1F)C(=O)c1cc(-c2ccncc2)nc2ccccc12	-13	u	-14%	-15%	45%
CC(=O)CC(=O)O[C@@H]1C=C[C@H](NC(=O)OC(C)(C)C)C1	16	x	x	x	x
CCOC(=O)c1c(C)oc2c1c(C(c1ccncc1)N1CCOCC1)c(O)c1ccccc12 (stereo unspecified)	127	13µM*	-5%	0%	242%

High-throughput results deposited in PubChem by National Center for Advancing Translational Sciences (NCATS).
